Laboratory results: PubChem BioAssay (NCATS)
Values joined by “and” are separate entries in the source; they are usually repeats but may differ in a detail not shown here. Identical values can stand only once. Records with an inconclusive call do not appear. Active and inactive are the calls of the source. The call rests on the fitted dose curve; in most records, active means well fitted cell-killing curve with a large enough effect; inconclusive means small, poorly fitted or top-dose-only effect, or effect the other way; inactive means no such curve, though single readings can be large or run the other way.

Assay: Viability qHTS for spleen associated tyrosine kinase inhibitor (SYKi) naive MV4-11 cells (AID 1963823); further: nearly all actives have a fitted effect of over 40% in size
Conditions: MV4-11 AML viability, CellTiter-Glo luminescence, 72 h; series mostly up to 45 µM; viability (% of control): at the top concentration
Source text: Department of Medicine, Hematology/Oncology
University Hospital Frankfurt, Germany.
Trials have shown promising clinical activity of the selective SYK inhibitor entospletinib in patients with high expressing HOXA9/MEIS1 acute leukemias. As the development of resistance mechanisms is a common problem in the use of targeted drugs, we performed a chemical library screen to identify drug sensitivities in SYK inhibitor resistant AML cells. […] Glucocorticoids are potent immunosuppressants which work in part by inhibiting the transcription of cytokine genes.
Described herein is a viability screen to look for activity in the SYK inhibitor naive cell line against four NCATS compound libraries (MIPE 5.0, NPC, NPACT, and Kinase) totaling 11372 compounds. Active hits were reacquired for confirmation and further secondary assay testing.
SEQUENCE No. (e.g., 1, 2, 3, etc.); […] (e.g., Cells, Incubation, Reagent, etc.); VALUE; DESCRIPTION.
1; Media; 2uL; white, solid-bottom Corning assay plate.
2; Compounds; 23nL; Echo acoustic dispenser.
3; Cell; 5uL; 500 cells per well.
4: Incubation; 72hr; 37 C, 5% CO2, 95% humidity.
5; Reagent; 3uL; CellTiter-Glo reagent (Promega).
6; Incubation; 10min; room temperature.
7; Detection; Luminescence; ViewLux plate reader (PerkinElmer).
NOTES (numbers refer to Sequence numbers above
1. Quantitative high-throughput screening (qHTS) of small molecule compounds was conducted on naive SYKi MV4-11 cell line.
2. Twenty-three nanoliter of small molecule compounds were added to each assay plates using the Echo acoustic dispenser (Beckman Coulter).
3. Cells were seeded into the assay plates at a final density of 500 cells in 5uL of media per well using the Multi-drop Combi dispenser.
4. Plates were covered with stainless steel gasketed lids and incubated for 72 hours at standard cell culture conditions.
5. Viability was assessed by adding 3uL of CellTiter-Glo detection reagent (Promega).
6. Plates were covered with gasket lids and incubated for 10 minutes at room temperature.
7. Luminescence was measured on a ViewLux plate reader (PerkinElmer).
Potency means the concentration at half of the fitted maximal effect.

SMILES | viability (% of control) | Potency
CC1(C)C[C@H]2C=C(C=O)[C@]3(C(=O)O)C[C@]3(C)[C@H]2C1 | 91.1% (inactive) | 
CC(C)=CCC/C(C)=C/CO[C@@H]1O[C@H](CO[C@@H]2O[C@@H](CO)[C@H](O)[C@H]2O)[C@@H](O)[C@H](O)[C@H]1O | 81.6% [at 17.3 µM] (inactive) | 
O=S(=O)(c1cccc2c(I)cccc12)N1CCCNCC1 |  | 7.42 µM (active)
CC(C)Oc1ccc(-c2nc(-c3cccc4c3CCC4NCCC(=O)O)no2)cc1C#N (stereo not given) | 73% (inactive) | 
Cc1cc(O)cc(Oc2cc(C)c(C(=O)O)c(O)c2)c1 | 69.8% (inactive) | 
C=C(C)C1CC2(CO)C(=CC1=O)CCC(O)C2C (stereo not given) | 61% (inactive) | 
C[C@H]1C(=O)N2c3ccccc3[C@@]3(O)C[C@@H]4C(=O)N[C@](C)(c5nc6ccccc6c(=O)n54)N1[C@@H]23 | 65% [at 17.3 µM] (inactive) | 
Cc1cc(C)c(-c2csc(NC(=O)c3ccccc3)n2)c(C)c1 |  | 6.51 µM (active)
C[C@@H](CN1CCC(n2c(=O)[nH]c3cc(Cl)ccc32)CC1)NC(=O)c1ccc2ccccc2c1 |  | 20.6 µM (active)
C=CC(C)(C)O[C@@H]1O[C@H](CO[C@@H]2OC[C@](O)(CO)[C@H]2O)[C@@H](O)[C@H](O)[C@H]1O | 84% (inactive) | 
CN(C)CCCN1c2ccccc2CCc2ccc(Cl)cc21 |  | 16.6 µM (active)
COC(=O)C1(O)C(OC(C)=O)CCC2C3(CC(c4ccoc4)OC3=O)C(C)=CCC21C(=O)OC (stereo not given) | 84.5% [at 17.3 µM] (inactive) | 
O=C(Nc1ccccc1-c1cn2c(CN3CCNCC3)csc2n1)c1cnc2ccccc2n1 |  | 9.2 µM (active)
Cc1cc(C)c(Nc2ccnc(Nc3ccc(C#N)cc3)n2)c(C)c1 |  | 2.31 µM (active)
C[C@@]12CC3(S(=O)(=O)O)OC(O1)[C@]1(COC(=O)c4ccccc4)[C@H]3C[C@]21O[C@@H]1O[C@H](CO)[C@@H](O)[C@H](O)[C@H]1O | 82.2% [at 17.3 µM] (inactive) | 
O=C(/C=C/c1ccc(O)cc1)O[C@H]1[C@H](OC2CCCCC2O)O[C@H](CO)[C@@H](O)[C@@H]1O (stereo not given in full) | 67.5% [at 17.3 µM] (inactive) | 
C=C1CC[C@@H]2[C@](C)(CO)[C@H](O)CC[C@@]2(C)[C@@H]1C/C=C1/C(=O)OCC1O (stereo not given in full) |  | 2.91 µM (active)
CC(CCC1(O)OC2CC3C4CCC5CC(O[C@@H]6O[C@H](CO)[C@@H](O)[C@H](O)[C@H]6O[C@@H]6OC[C@@H](O)[C@H](O)[C@H]6O)C(O)CC5(C)C4CCC3(C)C2C1C)CO[C@@H]1O[C@H](CO)[C@@H](O)[C@H](O)[C@H]1O (stereo not given in full) | 83.1% [at 9.25 µM] (inactive) | 
Cc1nc(CN(C)c2ncnc3ccc(-c4ccc5c(c4)OCO5)cc23)cs1 |  | 3.26 µM (active)
CCn1cc(-c2ccnc3[nH]c(-c4cccc(CN(C)C)c4)cc23)c(-c2ccc(NC(=O)N(C)C)cc2)n1 |  | 103 nM (active) and 83.3 nM (active)

SMILES | viability (% of control) | Potency
Cc1ccccc1CN1C2=NCCN2C(=O)C2=C1CCN(Cc1ccccc1)C2 |  | 16.4 µM (active)
COc1ccc(CN2C(=O)C(=O)c3cc(S(=O)(=O)N4CCC[C@H]4COc4cccnc4)ccc32)cc1 | 90.3% (inactive) | 
CO[C@@H]1[C@@H](OC(N)=O)[C@@H](O)[C@H](Oc2ccc3c(O)c(NC(=O)c4ccc(O)c(CC=C(C)C)c4)c(=O)oc3c2C)OC1(C)C |  | inactive
Nc1nc2c(ncn2COCCO)c(=O)[nH]1 |  | inactive
CC(=O)O[C@@H]1[C@H](OC(C)=O)C[C@@]2(C)C(CC[C@@H](C)[C@]23Cc2c(O)cc4c(c2O3)CN([C@@H](CCC(=O)O)C(=O)O)C4=O)C1(C)C (stereo not given in full) | 86.2% [at 17.3 µM] (inactive) | 
O=C1CC[C@@H](C(=O)O)N1 |  | 0.0015 µM (active)
CC(C)=CCNc1ncnc2c1ncn2[C@@H]1O[C@H](CO)[C@@H](O)[C@H]1O |  | 0.82 µM (active)
COC1=CC(=O)C[C@@H](C)[C@]12Oc1cc(OC)cc(OC)c1C2=O | 77.9% (inactive) | 
CN1CCN(c2ccc(-c3cccc(CN4CCOCC4)c3)cc2NC(=O)c2c[nH]c(=O)cc2C(F)(F)F)CC1 | 62.2% (inactive) | 
CC(O)(P(=O)(O)O)P(=O)(O)O | 68% (inactive) | 
COc1cc(N2CCC(N3CCN(C)CC3)CC2)ccc1Nc1ncc(Cl)c(Nc2ccccc2S(=O)(=O)C(C)C)n1 |  | 92 nM (active) and 148 nM (active)
CC1(C)CC[C@]2(C(=O)O[C@@H]3O[C@H](CO)[C@@H](O)[C@H](O)[C@H]3O)CC[C@]3(C)C(=CCC4[C@@]5(C)C[C@@H](O)[C@H](O)[C@](C)(C(=O)O)C5CC[C@]43C)C2C1O (stereo not given in full) | 70% [at 17.3 µM] (inactive) | 
CN1CCN2c3ncccc3Cc3ccccc3C2C1 (stereo not given) | 82.5% (inactive) | 
Brc1c(NC2=NCCN2)ccc2nccnc12 | 78.4% (inactive) | 
Cc1cnc(Nc2ccc(CN3CCOCC3)cc2)nc1Nc1cccc(S(=O)(=O)NC(C)(C)C)c1 |  | 0.164 µM (active)
CC(=O)SCC(=O)c1ccc(NS(=O)(=O)c2ccc(OCCCN(C)C)cc2)nc1 |  | 2.59 µM (active)
Cc1cc2nc3c(=O)[nH]c(=O)nc-3n(C[C@H](O)[C@H](O)[C@H](O)CO)c2cc1C | 86.3% [at 17.3 µM] (inactive) | 
OCCCc1ccccc1 | 61.3% (inactive) | 
C[C@@]1(O)[C@H](O)[C@@H](CO)O[C@H]1n1cnc2c(=O)[nH]c(N)nc21 | 86.6% (inactive) | 
CCOc1ccc(-c2nc(-c3cccc4c3CCC4NCCO)no2)cc1OCC (stereo not given) |  | 13 µM (active)
